TRHR PAM – TRH receptor (human) allosteric enhancement; actives 0.66% (n = 360,000); enhancement, % at 2 µM; AID 493056; TRHR cells, fluo-8 calcium fluorescence, EC20 TRH enhancement; in the data active = enhancement above about 30%
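Enhancer read-out: after compound pinning and an initial kinetic agonist-mode read, an EC20 of TRH (10 nM final) was injected and fluo-8 calcium signal (Ex 480/Em 530) followed at 1 s/cycle for 100 cycles in TRHR-expressing cells.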
D1 PAM – potentiators of human D1 dopamine receptor. P21728. HEK293 TREx D1 cells, calcium flux, dopamine EC20 potentiation. potentiation, % at 10 µM. actives 0.036% (n = 360,000); in the data active = potentiation above about 30%
Target sequence (P21728 whole entry, looked up): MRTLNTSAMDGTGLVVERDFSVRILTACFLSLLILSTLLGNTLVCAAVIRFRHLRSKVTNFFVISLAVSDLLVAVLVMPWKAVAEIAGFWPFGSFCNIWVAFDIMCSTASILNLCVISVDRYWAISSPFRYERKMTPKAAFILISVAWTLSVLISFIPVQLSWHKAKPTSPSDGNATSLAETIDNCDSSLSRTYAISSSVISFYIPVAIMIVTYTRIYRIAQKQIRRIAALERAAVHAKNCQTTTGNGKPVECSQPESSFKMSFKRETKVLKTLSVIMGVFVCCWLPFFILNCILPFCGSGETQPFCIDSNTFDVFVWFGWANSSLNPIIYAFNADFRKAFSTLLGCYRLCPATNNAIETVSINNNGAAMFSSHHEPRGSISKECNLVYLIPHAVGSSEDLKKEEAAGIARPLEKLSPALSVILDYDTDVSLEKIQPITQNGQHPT
D1 antag – antagonists of human D1 dopamine receptor; P21728; HEK293 TREx D1 cells, calcium flux, dopamine EC80; stronger effect = lower value; activity change, negative = inhibition, % at 10 µM; actives 3.2% (n = 360,000); AID 504652; in the data active = activity change below about -30%
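Tetracycline-induced HEK293 Trex D1 cells, force-coupled to calcium, dye-loaded; compounds added and read 180 s, then EC80 dopamine added and calcium flux tracked kinetically another 180 s.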
TRHR agonist – TRH receptor (human) agonism; TRHR cells, calcium flux fluo-8, FDSS agonist mode; actives 0.18% (n = 360,000); activation, % at 2 µM; P34981
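TRHR-expressing cells, plated overnight in medium with 10% serum, were loaded with fluo-8 calcium dye at room temperature. After a 10 s baseline, library compound was pin-added and calcium release was recorded kinetically (ex 480/em 530) as agonist response.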
D1 ag – activates the human D1 dopamine receptor; P21728; HEK293 T-REx D1 cells, calcium flux, agonist mode; activation, % at 2 µM; actives 1% (n = 360,000); AID 504660
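Agonism was scored from calcium flux recorded over 180 s (1 read/s) after pintool compound addition, following a 10-cycle baseline. Cells were inducible force-coupled HEK293 TREx D1, plated overnight at 30 C and loaded with no-wash calcium dye.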
Each line names hits and unclear results; the compound was inactive in the other large screens. In the library only some 4.6% were active in any assay of this set; here they are far more common. Rule as the data show it, unless noted: active = activation above about 30%; inactive = the rest.

COc1cc(/C=N/NC(N)=O)ccc1OC(=O)c1ccco1	D1 antag -35
CCn1cc(C(=O)NC(C)C2CC3CCC2C3)cn1 (centres undefined)	TRHR PAM 31
COc1ccc(OC)c(NC(=O)N2CCC(CN3CCCCC3)CC2)c1	none
COc1ccc(NC(=O)CCS(=O)(=O)c2nc(-c3cccs3)cc(C(F)(F)F)n2)cc1OC	none
O=C(NC(=S)NCCC1=CCCCC1)c1cncc(Br)c1	D1 antag -31.8
COC(=O)CN1C(=S)N(c2ccc(OC)cc2)C(=O)/C1=C/c1ccc(OC)cc1	none
CS(=O)(=O)c1ccc(C(=O)Nc2ccc(N3CCOCC3)cc2)c(Cl)c1	none
CCCCn1c(=O)c2oc3ccccc3c2n(CC(=O)Nc2cc(C)ccc2C)c1=O	none
N#Cc1c(-c2ccccc2)cc(-c2ccc(O)cc2)nc1N	D1 antag -42
O=S1(=O)c2ccccc2N(Cc2ccccc2F)c2ccccc21	none
COc1ccc(N2CCN(C(C)C(=O)Nc3nnc(C)s3)CC2)cc1 (centres undefined)	TRHR PAM 32
C/C(=N\NC(=O)CSc1nc2ccccc2o1)c1cccc(O)c1	D1 antag -35
O=C(CCNC(=O)c1ccccc1)N=Nc1c(O)[nH]c2ccccc12	none
CCCCNC(=S)Nc1ccc(Cl)cc1	D1 antag -33
CCOc1ccc(C(=O)NCc2ccc3c(c2)CCN3C(=O)c2ccc(C)cc2)cc1OCC	D1 antag -66
O=c1c2c([nH]n1-c1ccccc1)CCCC2	none
CCn1cc([N+](=O)[O-])c(C(=O)N2N=C(c3cccc4ccccc34)CC2c2ccccc2O)n1 (centres undefined)	none
CCN(CC(=O)Nc1ccc2c(c1)OCCO2)C(=O)C1CC(=O)N(c2ccc(OC)cc2OC)C1 (centres undefined)	none
COc1ccccc1NC(=O)CSc1nnc2c3ccccc3n(C)c2n1	none
COc1ccccc1CNC(=O)CSc1ncc2c(n1)-c1ccc(Cl)cc1N(Cc1ccccc1)S2(=O)=O	none
COC(=O)CNC(=O)c1nn(-c2cccc(OC)c2)c(=O)c2ccccc12	D1 antag -40
Cc1cc(C(=O)NCc2cccc(Br)c2)c2c(C)nn(-c3ccccc3)c2n1	none
CCc1ccc(N/C(SC)=C(/C#N)C(N)=O)cc1	none
Cc1cc(NC(=O)Nc2cccc([N+](=O)[O-])c2)no1	none
COc1cccc(CNC(=O)CCc2c(C)nc3c(c2C)c(=O)n(C)c(=O)n3C)c1	none
Cn1nnc2c(N3CCN(c4ccccc4F)CC3)ncnc21	none (no result: D1 antag)
CCOc1ccc(C2CC(c3c(O)c4ccccc4oc3=O)=NN2c2ccccc2)cc1OC (centres undefined)	D1 ag 35.7
COc1ccccc1NC(=O)Cn1c(=O)n(CC(=O)NCc2ccccc2Cl)c(=O)c2sccc21	none
Cc1coc2cc3oc(=O)c(CCC(=O)NCc4ccccc4Cl)c(C)c3cc12	none
COc1ccc(OC)c(NC(=O)Nc2ccc3c(c2)CCC3)c1	D1 antag -49
COc1cccc(C(=O)Nc2c3c(nn2-c2ccc([N+](=O)[O-])cc2)CS(=O)(=O)C3)c1	none
Cc1cccc(CCNC(=O)c2sc3nc4n(c(=O)c3c2C)CCCC4)c1	D1 ag 32
Cc1ccc(C(=O)Nc2ccccc2C(=O)OCc2cc(=O)n3nc(C4CC4)sc3n2)cc1	none
COc1ccc(C2NCCc3c2[nH]c2ccccc32)cc1COc1ccc(F)cc1 (centres undefined)	D1 ag 77
O=C1/C(=C/c2ccc(O)c(O)c2)Oc2cc(O)ccc21	D1 ag 46
CCn1c(/C(C#N)=C/c2ccccc2Cl)nc2ccccc21	TRHR PAM 50
Cc1cc(C)c(NC(=O)CSc2n[nH]c(-c3ccccc3Cl)n2)c(C)c1	none
O=C1c2ccccc2C(Nc2cccnc2)N1Cc1ccccc1Cl (centres undefined)	TRHR PAM 33
COc1ccccc1NC(=S)NCc1ccccc1Cl	TRHR PAM 37
